# Test results from PubChem BioAssay (NCI).
# The panel holds about 83,000 compounds, 20% with a hit somewhere; the sample as a whole holds those more often.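 Single-dose data. Exposure time 48 hours. Values below 10 considered active.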 Calls of active or inactive are those of the source.
# System: SW-620 colon
# Test: NCI-60 one-dose screen, 48 h (100 = growth as untreated, 0 = no growth, -100 = all killed)
# Conditions: 10 µM unless noted
# Procedure: Growth inhibition of the SW-620 human tumor cell line is measured as a screen for anti-cancer activity. Cells are grown in 96 well plates and exposed to the test compound for 48 hours. Compounds are tested at a single concentration, which is 10^-5 M for most compounds. The reported endpoint is percent growth (GI% or GIPRCNT), where numbers from 0 - 100% represent growth inhibition, and numbers from -100% - 0 represent cell death. For example, a value of 40 represents 60% growth inhibition. A value of 0 means no net growth occurred over the course of the experiment. A value of -40 indicates 40% of cells at the beginning of the experiment died by the end of the experiment. A value of -100 means all cells are dead at the end of the experiment.
# NCI-60 Human Tumor Cell Lines Screen was performed using the standard one-dose NCI protocol, which is described in more detail at https://dtp.cancer.gov/discovery_development/nci-60/default.htm.
# Compounds with GIPRCNT values below 10 were considered active. Activity score was based on GIPRCNT using the following formula: […]
# Score is 0 for GIPRCNT values of 100 or above, 50 for GIPRCNT values of 0, and 100 for GIPRCNT values of -100.
row,Structure (SMILES),growth
1,O=C(NNc1ccc(-c2ccccc2)nn1)c1ccc(F)cc1,100% (inactive)
2,Cc1cccc(/C=C2\N=C(c3ccccc3)N(c3ccc(S(N)(=O)=O)cc3)C2=O)c1,104% (inactive)
3,c1ccc(-c2nnc(-c3c[nH]c4ncccc34)s2)cc1,104% (inactive)
4,CCOC(=O)C(c1ccccc1)N1C(=O)c2ccccc2C1=O (stereo not given),97.4% (inactive)
5,Cc1ccc(NC(=S)/N=c2/n(-c3ccccc3)nc3n2CCN3C2=NCCN2)cc1,97% (inactive)
6,Cc1cc(C)c(O)c(CNCCCNCc2cc(C)cc(C)c2O)c1,71.8% (inactive)
7,O=C(COc1cccc(/C=C2\Oc3ccccc3C2=O)c1)c1ccc([N+](=O)[O-])cc1,113% (inactive)
8,CCOC(=O)c1ccc2nc(-c3c(C)nn(-c4ccccc4)c3N3CCOCC3)[nH]c2c1,97.3% (inactive)
9,CCCCN(CC)CC(CC)Nc1cc(OC)cc2cccnc12 (stereo not given),108% (inactive)
10,C=C(C)[C@@H]1CC[C@]2(COC(=O)c3ccccc3C(=O)O)CC[C@]3(C)[C@H](CC[C@@H]4[C@@]5(C)CC[C@H](OC(=O)c6ccccc6C(=O)O)C(C)(C)[C@@H]5CC[C@]43C)[C@@H]12,41.7% [100 µM] (inactive)
11,Cc1cccc(C[C@H](NC(=O)Nc2ccc(Cl)cc2F)C(=O)N[C@@H]2C(=O)N3C[C@H](OC(=O)CCN(C)C)C[C@H]3C(=O)N3CCCC[C@H]3C(=O)N[C@@H](C)C(=O)N3C[C@H](C)C[C@H]3C(=O)O[C@H]2C)c1,30.2% (inactive)
12,O=c1cc(-c2ccccc2)oc2cc(OCc3cn(Cc4ccc(F)cc4)nn3)cc(O)c12,102% [100 µM] (inactive)
13,C=C(C)[C@@H]1CC[C@]2(C(=O)N3CCN(C)CC3)CC[C@]3(C)[C@H](CC[C@@H]4[C@@]5(C)C/C(=C/c6ccncc6)[C@H](O)C(C)(C)[C@@H]5CC[C@]43C)[C@@H]12,-55.4% [100 µM] (active)
14,CCCCN(CCCC)CC(O)c1ccc(OCc2ccccc2)c2ccccc12 (stereo not given),72.6% (inactive)
15,CCOC(=O)COc1c(C)cc(SSc2cc(C)c(OCC(=O)OCC)c(C)c2)cc1C,99.5% (inactive)
16,CCN(CCNc1ccc(C)c2sc3cc(Cl)ccc3c(=O)c12)CC(C)O (stereo not given),11.9% (inactive)
17,CC1(C)C(=O)/C(=C\c2cccnc2)C[C@]2(C)[C@H]3CC[C@@H]4[C@H]5[C@H](C(=O)/C=C/c6cccnc6)CC[C@]5(C(=O)O)CC[C@@]4(C)[C@]3(C)CC[C@@H]12,-21.8% [100 µM] (active)
18,Cc1cc(C)c(O)c(CNCCCCCCNCc2cc(C)cc(C)c2O)c1,-75.4% (active)
19,C#C[C@]1(O)CC[C@H]2[C@@H]3CC=C4c5nc(N)sc5CC[C@]4(C)[C@H]3CC[C@@]21C,74.6% (inactive)
20,CC1(C)S[C@@H]2[C@H](NC(=O)[C@H](C(=O)O)c3cccs3)C(=O)N2[C@H]1C(=O)O,113% (inactive)

row,Structure (SMILES),growth
1,CCCCC(CC)COC(=O)C[N+](C)(C)CCOC(c1ccccc1)c1ccccc1 (stereo not given),52.2% (inactive)
2,Cc1cc(C)c(-c2cc(O)c(-c3c(C)cc(C)cc3C)cc2O)c(C)c1,26.2% (inactive)
3,O=C(NCCCNC(=O)OCc1ccc2cccc(O)c2n1)OCc1ccc2cccc(O)c2n1,4.75% (active)
4,CCOC(=O)C(=Cc1ccccc1[N+](=O)[O-])C(=O)OCC,19.2% (inactive)
5,O=C(CCN1CCCCC1)c1ccc(Cl)cc1,103% (inactive)
6,Nc1nc(Nc2ccccc2)c2ncn(Cc3cc4c(cc3Br)OCO4)c2n1,20.5% (inactive)
7,O=C(Nc1cccc2cccnc12)c1cc(C(=O)c2ccc(Cl)cc2)n2ccc(-c3ccncc3)cc12,90.6% (inactive)
8,CC1Cc2c(ncnc2-n2cnc3ccccc32)N(C)c2ccccc21 (stereo not given),17.7% (inactive)
9,N#C/C(C(=O)c1ccccc1)=C1/C(=O)Nc2ccccc21,95.9% (inactive)
10,COc1ccc(-c2c(C)nn3c(NCCN4CCOCC4)cc(C)nc23)cc1OC,99.4% (inactive)
11,N#Cc1c(Cl)nc(SCC2CO2)nc1-c1ccccc1 (stereo not given),111% (inactive)
12,N#Cc1ccc(-c2ccc(COc3ccc(CC4SC(=O)NC4=O)cc3)cc2)cc1 (stereo not given),80.1% (inactive)
13,CN(C)Cc1ccc[nH]1,94.6% (inactive)
14,C#C[C@]1(O)CC[C@H]2[C@@H]3CC=C4c5nc(Nc6ccc(OC)cc6OC)sc5CC[C@]4(C)[C@H]3CC[C@@]21C,-12.8% (active)
15,c1cc2ccc3cc2cc1CNCCN1CCNCc2ccc4ccc(cc4c2)CNCCN(CCNC3)CCNCc2ccc3ccc(cc3c2)CNCC1,23.4% (inactive)
16,CCCCCCSc1ncnc2nc[nH]c12,101% (inactive)
17,COc1ccc(/C=C/C=C\C(=O)c2ccc(-n3ccnc3)cc2)cc1,98.4% (inactive)
18,CCOC(=O)CC(c1ccccc1)C(C#N)c1ccccc1 (stereo not given),95.3% (inactive)
19,NC(=O)CC1C=CCC1 (stereo not given),97.3% (inactive)
20,O=c1[nH]cnc2c1ccn2C1OC(CO)C(O)C1O (stereo not given),33.5% (inactive)
